Measurements: publication PMC7862700, “An all-to-all approach to the identification of sequence-specific readers for epigenetic DNA modifications on cytosine”

Legend:
Assay in all cases: DAPPL (digital affinity profiling via proximity ligation, sequencing); 10 mM Tris-HCl pH 7.5, 50 mM NaCl, 1 mM DTT, 4% glycerol, room temperature, 30 min; GST-TFs on glutathione beads, 16-mer random dsDNA library, 0.1% formaldehyde crosslink after washing; high values mean tight binding
Conditions in all cases: protein: recombinant; tags: N-terminal GST; dsDNA, one strand shown
FLI1 = target: T1, FLI1 (Homo sapiens, UniProt Q01543 1-452)
T1 sequence: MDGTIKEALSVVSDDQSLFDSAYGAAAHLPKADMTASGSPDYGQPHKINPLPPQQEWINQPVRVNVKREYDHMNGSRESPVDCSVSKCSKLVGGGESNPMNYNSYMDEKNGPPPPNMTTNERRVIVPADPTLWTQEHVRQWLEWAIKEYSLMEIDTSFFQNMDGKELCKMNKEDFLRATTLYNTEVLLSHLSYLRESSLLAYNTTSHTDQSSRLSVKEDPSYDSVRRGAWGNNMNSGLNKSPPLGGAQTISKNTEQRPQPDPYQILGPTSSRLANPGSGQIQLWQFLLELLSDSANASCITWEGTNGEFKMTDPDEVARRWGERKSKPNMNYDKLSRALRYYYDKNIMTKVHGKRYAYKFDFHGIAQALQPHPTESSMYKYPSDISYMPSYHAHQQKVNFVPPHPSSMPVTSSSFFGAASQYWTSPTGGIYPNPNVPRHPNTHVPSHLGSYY
Outline: (§1)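 Human transcription factors were made in yeast as GST fusions, captured on glutathione beads and barcoded with DNA. With a tag-only sample included, the pool was incubated with 200 nmole of a random double-stranded 16-mer DNA library in Tris/NaCl/DTT/glycerol buffer at room temperature for 30 min, then crosslinked with 0.1% formaldehyde after washing, ligated by proximity, amplified and sequenced. For binding signal, each hexamer's read frequency for a factor is divided by its frequency for the tag-only sample.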

ELK1 = target: T2, ELK1 (Homo sapiens, UniProt P19419 1-428)
T2 sequence: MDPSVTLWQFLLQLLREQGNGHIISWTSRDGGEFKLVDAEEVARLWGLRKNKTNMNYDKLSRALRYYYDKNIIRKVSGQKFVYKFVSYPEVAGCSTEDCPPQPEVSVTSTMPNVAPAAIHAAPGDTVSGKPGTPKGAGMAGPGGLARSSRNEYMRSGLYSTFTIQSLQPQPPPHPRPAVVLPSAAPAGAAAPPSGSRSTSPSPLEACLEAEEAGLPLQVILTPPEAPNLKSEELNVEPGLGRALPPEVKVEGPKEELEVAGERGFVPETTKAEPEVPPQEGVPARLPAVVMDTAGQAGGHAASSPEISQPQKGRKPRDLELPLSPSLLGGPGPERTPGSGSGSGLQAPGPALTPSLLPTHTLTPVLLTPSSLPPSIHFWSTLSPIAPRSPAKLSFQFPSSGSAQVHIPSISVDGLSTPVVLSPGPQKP
Outline: as §1

GABPA = target: T3, GABPA (Homo sapiens, UniProt Q06546 1-454)
T3 sequence: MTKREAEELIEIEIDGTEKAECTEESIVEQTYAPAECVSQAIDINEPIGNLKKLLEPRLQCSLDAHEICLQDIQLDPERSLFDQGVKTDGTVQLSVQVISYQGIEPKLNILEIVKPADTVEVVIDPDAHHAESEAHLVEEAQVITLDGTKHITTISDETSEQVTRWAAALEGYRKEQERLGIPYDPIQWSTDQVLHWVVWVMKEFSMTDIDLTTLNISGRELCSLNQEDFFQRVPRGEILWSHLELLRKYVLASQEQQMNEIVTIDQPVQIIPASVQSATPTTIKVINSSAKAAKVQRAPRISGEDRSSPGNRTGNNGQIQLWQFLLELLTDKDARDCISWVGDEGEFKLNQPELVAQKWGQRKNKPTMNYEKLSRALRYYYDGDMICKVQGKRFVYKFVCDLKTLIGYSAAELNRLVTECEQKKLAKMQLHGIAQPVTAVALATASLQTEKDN
Outline: as §1

ERG = target: T4, ERG (Homo sapiens, UniProt P11308 1-479)
T4 sequence: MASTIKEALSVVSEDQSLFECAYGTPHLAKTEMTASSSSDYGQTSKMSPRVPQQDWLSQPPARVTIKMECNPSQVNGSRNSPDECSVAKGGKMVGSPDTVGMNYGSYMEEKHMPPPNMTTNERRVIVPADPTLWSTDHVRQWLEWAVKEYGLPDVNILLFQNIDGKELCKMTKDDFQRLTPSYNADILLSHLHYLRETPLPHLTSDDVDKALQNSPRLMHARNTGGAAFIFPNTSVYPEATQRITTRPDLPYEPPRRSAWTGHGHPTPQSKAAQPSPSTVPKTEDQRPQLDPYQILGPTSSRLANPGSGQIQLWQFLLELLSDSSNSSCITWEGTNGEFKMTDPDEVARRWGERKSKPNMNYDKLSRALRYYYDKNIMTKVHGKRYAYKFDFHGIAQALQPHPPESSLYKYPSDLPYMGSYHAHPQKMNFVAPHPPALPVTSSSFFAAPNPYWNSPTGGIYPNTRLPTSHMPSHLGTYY
Outline: as §1

ELF1 = ELF1 (Homo sapiens, UniProt P32519 1-619)
Chain of ELF1 (P32519 whole entry): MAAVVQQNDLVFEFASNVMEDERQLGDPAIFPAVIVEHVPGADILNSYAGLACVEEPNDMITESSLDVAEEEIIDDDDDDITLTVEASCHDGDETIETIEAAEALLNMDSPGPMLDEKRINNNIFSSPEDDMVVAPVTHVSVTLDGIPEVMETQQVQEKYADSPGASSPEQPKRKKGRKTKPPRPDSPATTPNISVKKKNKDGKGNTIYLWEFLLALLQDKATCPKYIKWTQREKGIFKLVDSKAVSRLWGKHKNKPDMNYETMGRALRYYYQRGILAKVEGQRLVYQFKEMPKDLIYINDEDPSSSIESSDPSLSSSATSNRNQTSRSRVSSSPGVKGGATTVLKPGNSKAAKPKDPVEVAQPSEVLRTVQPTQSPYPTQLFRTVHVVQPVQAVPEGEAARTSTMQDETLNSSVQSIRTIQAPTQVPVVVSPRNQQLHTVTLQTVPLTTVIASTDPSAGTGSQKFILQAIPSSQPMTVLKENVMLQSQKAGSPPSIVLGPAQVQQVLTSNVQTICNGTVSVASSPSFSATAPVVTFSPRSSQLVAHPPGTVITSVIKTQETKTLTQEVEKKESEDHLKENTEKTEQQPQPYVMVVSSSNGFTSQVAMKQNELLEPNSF
Outline: as §1

EHF = target: T5, EHF (Homo sapiens, UniProt Q9NZC4 1-300)
T5 sequence: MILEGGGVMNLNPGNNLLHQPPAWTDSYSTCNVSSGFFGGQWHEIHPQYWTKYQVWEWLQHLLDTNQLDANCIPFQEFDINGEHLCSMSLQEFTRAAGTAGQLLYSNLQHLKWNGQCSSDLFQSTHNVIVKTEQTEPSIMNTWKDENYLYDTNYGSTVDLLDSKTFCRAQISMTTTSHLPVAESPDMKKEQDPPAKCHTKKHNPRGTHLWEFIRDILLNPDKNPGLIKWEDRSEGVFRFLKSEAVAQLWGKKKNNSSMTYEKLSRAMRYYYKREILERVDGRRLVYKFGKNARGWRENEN
Outline: as §1

SPI1 = SPI1 (Homo sapiens, UniProt P17947 1-270)
Outline: as §1

SPIB = SPIB (Homo sapiens, UniProt Q01892 1-262)
Chain of SPIB (Q01892 whole entry): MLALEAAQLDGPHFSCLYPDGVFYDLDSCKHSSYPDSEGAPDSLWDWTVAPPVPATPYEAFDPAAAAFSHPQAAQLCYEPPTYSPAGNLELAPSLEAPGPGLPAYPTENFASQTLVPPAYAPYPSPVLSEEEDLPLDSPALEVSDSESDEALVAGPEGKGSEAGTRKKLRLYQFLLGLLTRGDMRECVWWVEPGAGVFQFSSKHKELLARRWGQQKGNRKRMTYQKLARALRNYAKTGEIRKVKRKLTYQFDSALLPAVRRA
Outline: as §1

ELK3 = target: T6, ELK3 (Homo sapiens, UniProt P41970 1-407)
T6 sequence: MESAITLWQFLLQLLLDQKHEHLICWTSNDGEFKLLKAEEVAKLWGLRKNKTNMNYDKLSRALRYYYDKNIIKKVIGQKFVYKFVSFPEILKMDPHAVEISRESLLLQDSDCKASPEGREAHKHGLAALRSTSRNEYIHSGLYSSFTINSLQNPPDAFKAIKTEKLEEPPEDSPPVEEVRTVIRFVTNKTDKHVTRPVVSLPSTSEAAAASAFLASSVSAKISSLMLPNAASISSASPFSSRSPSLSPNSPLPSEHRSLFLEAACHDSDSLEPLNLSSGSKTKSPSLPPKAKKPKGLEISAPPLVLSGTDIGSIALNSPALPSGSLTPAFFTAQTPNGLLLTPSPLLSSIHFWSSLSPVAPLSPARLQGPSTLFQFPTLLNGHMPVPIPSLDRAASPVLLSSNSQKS
Outline: as §1

FEV = target: T7, FEV (Homo sapiens, UniProt Q99581 1-238)
T7 sequence: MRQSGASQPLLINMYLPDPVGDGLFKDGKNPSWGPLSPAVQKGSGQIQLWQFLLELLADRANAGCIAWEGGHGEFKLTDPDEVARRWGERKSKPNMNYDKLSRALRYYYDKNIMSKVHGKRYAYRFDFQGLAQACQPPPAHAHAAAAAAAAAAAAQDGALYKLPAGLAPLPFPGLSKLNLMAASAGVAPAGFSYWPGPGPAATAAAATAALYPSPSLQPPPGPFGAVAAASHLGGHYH
Outline: as §1

ETV5 = ETV5 (Homo sapiens, UniProt P41161 1-510)
Chain of ETV5 (P41161 whole entry): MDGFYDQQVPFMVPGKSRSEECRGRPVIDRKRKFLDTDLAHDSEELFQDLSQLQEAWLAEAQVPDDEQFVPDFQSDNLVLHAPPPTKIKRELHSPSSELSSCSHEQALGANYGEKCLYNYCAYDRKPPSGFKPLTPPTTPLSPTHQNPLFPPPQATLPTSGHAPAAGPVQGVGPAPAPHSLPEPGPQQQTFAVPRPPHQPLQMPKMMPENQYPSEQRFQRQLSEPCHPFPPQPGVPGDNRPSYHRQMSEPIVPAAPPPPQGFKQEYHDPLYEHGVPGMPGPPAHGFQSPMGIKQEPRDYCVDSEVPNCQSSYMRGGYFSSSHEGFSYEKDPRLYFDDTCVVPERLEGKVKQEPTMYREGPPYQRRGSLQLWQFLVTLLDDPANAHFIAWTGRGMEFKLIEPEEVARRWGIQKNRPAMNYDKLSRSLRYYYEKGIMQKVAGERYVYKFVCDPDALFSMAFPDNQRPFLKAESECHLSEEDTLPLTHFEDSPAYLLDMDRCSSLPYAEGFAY
Outline: as §1

SPIC = target: T8, SPIC (Homo sapiens, UniProt Q8N5J4 1-248)
T8 sequence: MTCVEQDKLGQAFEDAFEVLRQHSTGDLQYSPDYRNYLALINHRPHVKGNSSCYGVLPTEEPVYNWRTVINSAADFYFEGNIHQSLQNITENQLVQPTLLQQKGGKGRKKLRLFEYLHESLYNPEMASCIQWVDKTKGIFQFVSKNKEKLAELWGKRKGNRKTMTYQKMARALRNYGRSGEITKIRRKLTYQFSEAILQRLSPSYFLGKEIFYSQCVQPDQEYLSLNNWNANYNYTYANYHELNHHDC
Outline: as §1

ELF4 = ELF4 (Homo sapiens, UniProt Q99607 1-663)
Chain of ELF4 (Q99607 whole entry): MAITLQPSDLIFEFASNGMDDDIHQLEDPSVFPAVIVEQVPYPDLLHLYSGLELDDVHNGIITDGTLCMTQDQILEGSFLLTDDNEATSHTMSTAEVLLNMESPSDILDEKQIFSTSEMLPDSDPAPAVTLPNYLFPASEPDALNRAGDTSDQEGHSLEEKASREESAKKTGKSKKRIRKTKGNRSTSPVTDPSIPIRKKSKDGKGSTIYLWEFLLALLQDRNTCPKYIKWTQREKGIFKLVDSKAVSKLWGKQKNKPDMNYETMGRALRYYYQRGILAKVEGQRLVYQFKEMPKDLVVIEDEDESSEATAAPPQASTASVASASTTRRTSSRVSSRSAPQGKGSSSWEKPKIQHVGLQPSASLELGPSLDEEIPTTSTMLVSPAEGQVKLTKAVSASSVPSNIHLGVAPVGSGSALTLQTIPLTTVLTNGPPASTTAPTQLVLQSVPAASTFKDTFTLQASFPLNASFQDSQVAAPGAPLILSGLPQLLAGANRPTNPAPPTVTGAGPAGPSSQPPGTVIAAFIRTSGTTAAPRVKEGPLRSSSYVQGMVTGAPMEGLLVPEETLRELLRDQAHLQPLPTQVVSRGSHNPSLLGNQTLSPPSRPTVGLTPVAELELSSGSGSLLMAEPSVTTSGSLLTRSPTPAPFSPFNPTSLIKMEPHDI
Outline: as §1

ELK4 = target: T9, ELK4 (Homo sapiens, UniProt P28324-2 1-405)
T9 sequence: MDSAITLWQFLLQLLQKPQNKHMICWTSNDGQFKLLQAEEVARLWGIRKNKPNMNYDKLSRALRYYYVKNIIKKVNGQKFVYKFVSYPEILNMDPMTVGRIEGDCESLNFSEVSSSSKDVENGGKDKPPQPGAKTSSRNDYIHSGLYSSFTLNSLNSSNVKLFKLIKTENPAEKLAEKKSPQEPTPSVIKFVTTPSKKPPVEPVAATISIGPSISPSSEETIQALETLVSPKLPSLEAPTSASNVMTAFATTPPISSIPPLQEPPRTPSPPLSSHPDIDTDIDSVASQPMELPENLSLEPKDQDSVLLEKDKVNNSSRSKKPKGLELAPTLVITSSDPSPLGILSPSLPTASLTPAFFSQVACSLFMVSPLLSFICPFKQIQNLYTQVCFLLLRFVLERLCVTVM
Outline: as §1

ETV2 = target: T10, ETV2 (Homo sapiens, UniProt O00321 1-342)
T10 sequence: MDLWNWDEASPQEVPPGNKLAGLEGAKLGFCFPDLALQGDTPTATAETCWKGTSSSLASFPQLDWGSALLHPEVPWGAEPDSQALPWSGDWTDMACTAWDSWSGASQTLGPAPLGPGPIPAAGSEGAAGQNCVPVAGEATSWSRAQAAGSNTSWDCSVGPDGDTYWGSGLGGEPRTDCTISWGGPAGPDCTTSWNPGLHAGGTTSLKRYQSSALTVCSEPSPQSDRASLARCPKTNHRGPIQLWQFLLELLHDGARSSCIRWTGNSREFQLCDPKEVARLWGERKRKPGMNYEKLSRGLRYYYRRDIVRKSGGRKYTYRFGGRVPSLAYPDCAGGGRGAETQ
Outline: as §1

ELF3 = target: T11, ELF3 (Homo sapiens, UniProt P78545 1-371)
T11 sequence: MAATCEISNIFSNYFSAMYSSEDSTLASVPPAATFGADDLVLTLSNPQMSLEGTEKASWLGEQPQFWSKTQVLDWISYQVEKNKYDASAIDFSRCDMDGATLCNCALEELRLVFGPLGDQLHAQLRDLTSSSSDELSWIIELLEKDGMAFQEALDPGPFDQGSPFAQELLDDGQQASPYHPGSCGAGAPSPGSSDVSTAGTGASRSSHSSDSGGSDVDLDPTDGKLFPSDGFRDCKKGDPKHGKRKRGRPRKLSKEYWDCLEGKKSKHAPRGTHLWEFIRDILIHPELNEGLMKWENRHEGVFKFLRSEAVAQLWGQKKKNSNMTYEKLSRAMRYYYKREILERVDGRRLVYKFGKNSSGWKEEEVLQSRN
Outline: as §1

CRX = CRX (Homo sapiens, UniProt O43186 1-299)
Chain of CRX (O43186 whole entry): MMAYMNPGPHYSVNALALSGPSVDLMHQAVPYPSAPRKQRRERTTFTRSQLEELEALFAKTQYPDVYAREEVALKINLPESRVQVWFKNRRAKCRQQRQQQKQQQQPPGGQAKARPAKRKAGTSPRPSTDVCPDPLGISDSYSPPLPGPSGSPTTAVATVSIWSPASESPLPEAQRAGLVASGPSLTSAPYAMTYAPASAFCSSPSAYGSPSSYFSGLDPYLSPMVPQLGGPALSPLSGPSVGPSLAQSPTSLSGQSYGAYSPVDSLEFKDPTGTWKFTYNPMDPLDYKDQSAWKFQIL
Outline: as §1

ETV1 = ETV1 (Homo sapiens, UniProt P50549 1-477)
Chain of ETV1 (P50549 whole entry): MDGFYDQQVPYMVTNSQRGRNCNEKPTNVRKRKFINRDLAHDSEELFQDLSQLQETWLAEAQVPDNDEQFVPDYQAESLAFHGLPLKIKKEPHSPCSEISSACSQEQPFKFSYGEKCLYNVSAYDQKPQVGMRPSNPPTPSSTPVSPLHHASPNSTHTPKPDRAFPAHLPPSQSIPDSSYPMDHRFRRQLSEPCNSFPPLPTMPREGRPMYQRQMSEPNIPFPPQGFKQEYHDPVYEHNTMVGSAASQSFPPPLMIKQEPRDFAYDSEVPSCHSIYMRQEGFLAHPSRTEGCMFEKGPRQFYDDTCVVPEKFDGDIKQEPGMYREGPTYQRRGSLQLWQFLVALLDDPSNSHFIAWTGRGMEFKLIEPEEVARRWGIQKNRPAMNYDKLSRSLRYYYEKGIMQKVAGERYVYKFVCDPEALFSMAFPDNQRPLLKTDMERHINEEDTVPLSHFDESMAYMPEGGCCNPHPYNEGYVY
Outline: as §1

| Sequence | binding signal (FLI1) | binding signal (ELK1) | binding signal (GABPA) | binding signal (ERG) | binding signal (ELF1) | binding signal (EHF) | binding signal (SPI1) | binding signal (SPIB) | binding signal (ELK3) | binding signal (FEV) | binding signal (ETV5) | binding signal (SPIC) | binding signal (ELF4) | binding signal (ELK4) | binding signal (ETV2) | binding signal (ELF3) | binding signal (CRX) | binding signal (ETV1) |
| --- | --- | --- | --- | --- | --- | --- | --- | --- | --- | --- | --- | --- | --- | --- | --- | --- | --- | --- |
| AAACGG | 1.17 fold enrichment (6-mer frequency, TF over GST control) | 1.24 fold enrichment (6-mer frequency, TF over GST control) | 1.13 fold enrichment (6-mer frequency, TF over GST control) | 1.3 fold enrichment (6-mer frequency, TF over GST control) | 1.21 fold enrichment (6-mer frequency, TF over GST control) | 1.26 fold enrichment (6-mer frequency, TF over GST control) | 1.47 fold enrichment (6-mer frequency, TF over GST control) | 1.23 fold enrichment (6-mer frequency, TF over GST control) | 1.22 fold enrichment (6-mer frequency, TF over GST control) | 1.42 fold enrichment (6-mer frequency, TF over GST control) | 1.27 fold enrichment (6-mer frequency, TF over GST control) | 1.19 fold enrichment (6-mer frequency, TF over GST control) | 1.23 fold enrichment (6-mer frequency, TF over GST control) | 1.19 fold enrichment (6-mer frequency, TF over GST control) | 1.22 fold enrichment (6-mer frequency, TF over GST control) | 1.28 fold enrichment (6-mer frequency, TF over GST control) | 1.01 fold enrichment (6-mer frequency, TF over GST control) | 1.27 fold enrichment (6-mer frequency, TF over GST control) |
| TCACAT | 1.23 fold enrichment (6-mer frequency, TF over GST control) | 1.25 fold enrichment (6-mer frequency, TF over GST control) | 1.23 fold enrichment (6-mer frequency, TF over GST control) | 1.29 fold enrichment (6-mer frequency, TF over GST control) | 1.32 fold enrichment (6-mer frequency, TF over GST control) | 1.27 fold enrichment (6-mer frequency, TF over GST control) | 1.32 fold enrichment (6-mer frequency, TF over GST control) | 1.19 fold enrichment (6-mer frequency, TF over GST control) | 1.24 fold enrichment (6-mer frequency, TF over GST control) | 1.28 fold enrichment (6-mer frequency, TF over GST control) | 1.28 fold enrichment (6-mer frequency, TF over GST control) | 1.11 fold enrichment (6-mer frequency, TF over GST control) | 1.15 fold enrichment (6-mer frequency, TF over GST control) | 1.17 fold enrichment (6-mer frequency, TF over GST control) | 1.32 fold enrichment (6-mer frequency, TF over GST control) | 1.21 fold enrichment (6-mer frequency, TF over GST control) | 1.09 fold enrichment (6-mer frequency, TF over GST control) | 1.21 fold enrichment (6-mer frequency, TF over GST control) |
